PD-1 reverse act = activators reversing PD-1 mediated T-cell inhibition | primary human CD4 T cells, PD-L1 beads, CellTiter-Glo 96 h | activation, % (concentration not given with the values) | 29,000 tested, under 10 active | AID 2316; call rule not given here;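 note: 0% = median vehicle wells and 100% = positive control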
YB-1 expr inh = YB-1 expression inhibition | U2OS, qRT-PCR YB-1 vs CDIP delta delta Cp, 16 h; stronger effect = higher value; zero = DMSO, each unit about twofold | delta delta Cp (YB-1 minus CDIP) (no concentration beside the values) | 30,000 tested, 0.37% active;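 active = delta delta Cp rounded down to an integer at or above 3, about 3 SD of DMSO wells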;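 note: higher means less YB-1 transcript or more CDIP transcript relative to DMSO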
U2OS ROS induce = cancer cell ROS induction; U2OS ROS induction, H2DCF-DA fluorescence; AID 624156; 46,000 tested, 2% active; ROS induction (% of piperlongumine), % at 10 µM; in the data active = ROS induction above about 79%, passing the limit was not always enough;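 note: 0% = DMSO vehicle median and 100% = reference compound median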
* hit, by the source's call. Only some compounds are listed: those with a hit (about 2.1% of all), similar ones and a draw of the others.

Screening CCCCc1nc2ccccc2c(=O)n1-c1ccc(C)cc1 returned U2OS ROS induce -11.
C/C=C(/C)C(=O)O[C@H]1C(C)=C2[C@H]([C@@H]1OC(=O)CCCCC)[C@@](C)(OC(C)=O)C[C@H](OC(=O)CCC)[C@@]1(O)[C@H]2OC(=O)[C@@]1(C)O was read as PD-1 reverse act -42 and U2OS ROS induce 9.
For COC(=O)C1=COC(C)C2CN3CCC4(C(=O)Nc5ccccc54)C3CC12 (stereo unspecified) the results were PD-1 reverse act 2, YB-1 expr inh -0.15 and U2OS ROS induce 10.
For CCC(C)(O)C(=O)O[C@H]1C(=O)O[C@@H]2C[C@H]3C(C)=CC(=O)[C@@H](O)[C@]3(C)[C@H]3[C@@]4(O)OC[C@]32[C@@H]1[C@@H](C)[C@H]4O (stereo partly specified) the results were PD-1 reverse act -7, YB-1 expr inh 0.74 and U2OS ROS induce 64.
O=C(NC1CN2CCC1CC2)c1cccc(Cl)c1 (stereo unspecified) was read as PD-1 reverse act 1, YB-1 expr inh -0.59 and U2OS ROS induce 88*.
Screening O=C1NCN(c2ccccc2)C12CCN(CCCOc1ccc(F)cc1)CC2 returned YB-1 expr inh -0.085 and U2OS ROS induce 0.
C=CC1C[N+]2([O-])CCC1CC2C(O)c1ccnc2ccccc12 (stereo unspecified) was read as YB-1 expr inh 0.5 and U2OS ROS induce 2.
Screening CCOC(=O)C1=C(N)Oc2c(c(=O)oc3ccccc23)C12C(=O)N(CC(=O)OC)c1ccccc12 (stereo unspecified) returned PD-1 reverse act 0, YB-1 expr inh -0.56 and U2OS ROS induce 97*.
Screening CNc1ccccc1C(=O)O returned YB-1 expr inh 0.2 and U2OS ROS induce 6.
Clc1cccc(N2CCNCC2)c1 was read as YB-1 expr inh 0.17 and U2OS ROS induce -9.
CC1(C)C(=O)C=C[C@@]2(C)C1C(=O)C(=O)[C@]1(C)C2CC[C@@]2(C)[C@H](c3ccoc3)C[C@H]3O[C@]321 (stereo partly specified) was read as YB-1 expr inh 0.45 and U2OS ROS induce 179*.
`CC(/C=C/[C@@]1(C)[C@H](C)CCC(=O)[C@@H]1C)=C\Cc1c(O)c(Cl)c(C)c(C=O)c1O` gave PD-1 reverse act -5, YB-1 expr inh 0.46 and U2OS ROS induce -5.
Screening COC(=O)C1=COC(C)C2CN3CCc4c([nH]c5cc(OC)ccc45)C3CC12 (stereo unspecified) returned PD-1 reverse act 0, YB-1 expr inh -0.05 and U2OS ROS induce 103*.
C[C@@H]1CN([C@H](C)CO)C(=O)CCCn2nncc2CO[C@@H]1CN(C)C(=O)Oc1ccc2ccccc2c1 was read as YB-1 expr inh -0.037 and U2OS ROS induce 149*.
C/C=C\C(=O)O[C@@H]1C[C@H]2O[C@@H]3C=C(C)C(=O)C[C@]3(C)[C@]1(C)[C@]21CO1 was read as PD-1 reverse act -9, YB-1 expr inh 0.98 and U2OS ROS induce 6.
C=C(CO)C(=O)O[C@H]1CC(=C)[C@@H]2C[C@H](O)C(=C)[C@@H]2[C@H]2OC(=O)C(=C)[C@@H]21 was read as PD-1 reverse act -4, YB-1 expr inh 0.68 and U2OS ROS induce 96*.
For OC[C@H]1O[C@@H](Oc2ccc(/C=C/c3cc(O)cc(O)c3)cc2O)[C@H](O)[C@@H](O)[C@@H]1O the results were YB-1 expr inh 0.42 and U2OS ROS induce -4.
`N#CC(c1ccccc1)c1ccccc1` gave U2OS ROS induce -19.
CN(CC(=O)Nc1ccc(Cl)cc1C(=O)c1ccccc1)S(=O)(=O)c1ccc(Cl)cc1 was read as PD-1 reverse act -1 and U2OS ROS induce 6.
`C=C(CO)C(=O)O[C@H]1C/C(C)=C\CC/C(CO)=C\[C@H]2OC(=O)C(=C)[C@H]12` gave PD-1 reverse act -18, YB-1 expr inh -8.4 and U2OS ROS induce 73.
`C[C@@H]1CN([C@@H](C)CO)C(=O)CCCn2nncc2CO[C@@H]1CN(C)C(=O)Oc1ccc2ccccc2c1` gave YB-1 expr inh 0.28 and U2OS ROS induce 44.
C[CH2][Hg][S]c1ccccc1C(=O)O was read as YB-1 expr inh -0.6 and U2OS ROS induce 136*.
Screening CCOC(=O)C1=C(N)Oc2c(c(=O)oc3ccccc23)C1c1ccccc1 (stereo unspecified) returned U2OS ROS induce -5.
O=C(CCCN1CCC2(CC1)C(=O)NCN2c1ccccc1)c1ccc(F)cc1 was read as YB-1 expr inh 0.12 and U2OS ROS induce 98*.
